Compound activity (PubChem)
KCNQ2 block – rat KCNQ2 potassium channel inhibitors, primary screen, cell-based, CHO-K1, FluxOR thallium flux, B-score. Potassium voltage-gated channel subfamily KQT member 2 (Rattus norvegicus), O88943. AID 2156, 2009. 310,000 tested, 1.1% active. B-score at 10 µM. 20 min; active compounds read low;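 active = fluorescence ratio B-score at most minus 3 library SDs, with starting brightness B-score within 2 library SDs, cut at about -5.5 in these data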
KCNQ2 enhance – potentiators of rat KCNQ2 potassium channel; CHO-K1 KCNQ2, FluxOR thallium flux fluorescence; active compounds read high; B-score at 10 µM; 310,000 tested, 0.54% active; AID 2239, 2010;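 active = fluorescence ratio B-score at least 3 SD of library B-scores, with initial fluorescence B-score within 3 of them, cut at about 5.3 in these data; same plate scores as AID 2156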;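 also: B-score of peak minus minimum over baseline fluorescence ratio after K+ and Tl+ stimulus; positive B-score means potentiation of KCNQ2 with more thallium influx and brighter signal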
Kir21 confirm – mouse Kir2.1 channel blockers, retest, confirmation, cell-based, FluxOR thallium flux, duplicate. shares compounds with KCNQ2 enhance. Kir2.1-expressing cells, FluxOR thallium flux fluorescence; active compounds read low. Tl flux remaining, % of negative control (active compounds read low), % at 10 µM. 2,300 tested, 41% active;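 active = Primary-screen hit whose thallium flux fell at least 3 control SD below untreated wells in both duplicates, with normal baseline fluorescence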;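 also: 0% = blank wells without stimulus and 100% = stimulated no-compound controls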
Target sequence (P35561 whole entry, looked up): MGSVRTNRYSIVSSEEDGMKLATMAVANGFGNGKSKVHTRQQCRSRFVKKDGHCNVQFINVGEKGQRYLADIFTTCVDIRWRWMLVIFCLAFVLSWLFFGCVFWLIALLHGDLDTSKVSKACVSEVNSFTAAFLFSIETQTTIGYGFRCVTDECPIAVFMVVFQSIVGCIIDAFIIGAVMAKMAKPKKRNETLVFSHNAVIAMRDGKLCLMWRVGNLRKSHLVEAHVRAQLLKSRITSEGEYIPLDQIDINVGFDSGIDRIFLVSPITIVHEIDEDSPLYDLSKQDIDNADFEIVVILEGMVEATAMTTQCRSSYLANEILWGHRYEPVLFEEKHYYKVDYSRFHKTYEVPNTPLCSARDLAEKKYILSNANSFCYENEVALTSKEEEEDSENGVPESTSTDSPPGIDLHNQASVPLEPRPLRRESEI
HEK293 ctr – counter-screen for Kir2.1 inhibitors: effect in parental HEK293 cells. shares compounds with KCNQ2 enhance. 2,300 tested, 19% active. AID 2105. FluxOR signal as % of negative control (100 = no effect), % at 10 µM. FluxOR thallium flux fluorescence; 0% = unstimulated blank wells;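 active = dye signal at least 3 control SD above or below untreated wells in both duplicates, raw fluorescence within 3, either direction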;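 also: percent is based on the flux ratio of peak minus minimum fluorescence over baseline F0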
Active calls of the source: *; i = inactive; · = not tested or not shown. An excerpt weighted towards active compounds, which were near 1.6% of everything screened.

SMILES | KCNQ2 block | KCNQ2 enhance | Kir21 confirm | HEK293 ctr
Cc1ccc(C(=O)N[C@@H](C)CN2C3=NC[C@H](Cc4ccccc4)N3C[C@H]2Cc2ccc(O)cc2)cc1Br | i | · | · | ·
CN1CCN(/N=C/c2c(O)n(Cc3ccc(F)cc3)c(=O)[nH]c2=O)CC1 | i | 0.1 | · | ·
[O-]c1ccccc1-[n+]1c(-c2ccccc2)cc(-c2ccccc2)cc1-c1ccccc1 | i | · | 25.0%* | i
CC(C)Oc1cc(-n2c(=S)[nH]c3ccccc3c2=O)c(Cl)cc1Cl | i | 3.89 | · | ·
Cc1cc([N+](=O)[O-])c(Cl)cc1NC(=O)C(C)C | i | 0.97 | · | ·
CC1CCCC(NC(=O)CNC(=S)N2CC3CC(C2)c2cccc(=O)n2C3)C1C (configuration not stated) | i | · | · | ·
c1nc2nc3c(c(N4CCNCC4)n2n1)CCCC3 | i | 0.73 | · | ·
Cc1cccc(NP(C)(=O)c2nc3c(s2)CCCC3)c1 (configuration not stated) | i | 1.11 | · | ·
CCOC(=O)c1ccccc1C(=O)OCC | i | 0.49 | · | ·
Cc1ccc(CN2CCN(Cc3ccccc3F)CC2)cc1 | i | 0.52 | 42.5%* | i
COC(=O)C1=C(c2cccc(OC)c2OC)C[C@@H]2CC[C@H]1N2C(=O)NCc1ccc(C(F)(F)F)cc1 | i | 0.93 | · | ·
CCCNC(=O)N1[C@H]2CC[C@@H]1C(C(=O)OC)=C(c1ccccc1)C2 | i | 0.06 | · | ·
C[n+]1c(-c2ccccc2)cc(CCCCc2cc(-c3ccccc3)[n+](C)c(-c3ccccc3)c2)cc1-c1ccccc1 | i | · | · | ·
Cc1ccccc1-[n+]1c(-c2ccccc2)cc(-c2ccccc2)cc1-c1ccccc1 | -8.31* | -8.31 | 16.0%* | 57.0%*
c1ccc(CNc2c3c(nc4ccccc24)CCC3)cc1 | i | 0.24 | i | i
O=c1[nH]c(O)c(Cc2ccc3c(c2)OCO3)c(=O)[nH]1 | i | · | · | ·
CCc1c(C)nc(N)nc1N1N=C1SCC(N)=O | i | 1.16 | · | ·
CCOP(=O)(OCC)C(O)c1cccnc1 (configuration not stated) | i | 0.37 | · | ·
Cc1cc(C)n(CCOC(=O)C2C(C=C(Cl)Cl)C2(C)C)n1 (configuration not stated) | i | · | 43.0%* | i
CCOc1ccc(Cl)cc1CNCCc1ccccc1F | i | · | 37.5%* | i
COc1ccc(CCNCc2ccccc2F)cc1OC | i | 1.92 | · | ·
N/C(=N\[N+](=O)[O-])N1CCN(C(=O)OC2CCCC2)CC1 | i | · | · | ·
CCCOC(=O)c1ccc(-[n+]2c(-c3ccccc3)cc(-c3ccccc3)cc2-c2ccccc2)cc1 | -6.93* | -6.93 | 36.5%* | i
CCOc1ccc(Cl)cc1CNCCc1ccc(F)cc1 | i | · | 24.0%* | i
Cc1ccc(-c2cc(-c3ccc(C)cc3)[n+](-c3ccc(C(=O)O)cc3)c(-c3ccc(C)cc3)c2)cc1 | i | 0.83 | · | ·
SMILES | KCNQ2 block | KCNQ2 enhance | Kir21 confirm | HEK293 ctr
O=S1(=O)N(Cc2ccc(F)cc2)CCCN1Cc1ccccc1Cl | i | · | · | ·
Cc1ccc(-n2c(O)c(/C=N/N3CCCCC3c3cccnc3)c(=O)[nH]c2=S)cc1 (configuration not stated) | i | 0.35 | · | ·
CCOC(=O)c1c(C=O)c2ccccc2n1Cc1ccccc1 | i | · | · | ·
O=C1Nc2ccccc2/C1=C/c1cnc[nH]1 | i | 1.36 | · | ·
Cc1ccc(C(=O)N[C@@H](C)CN2C3=NC[C@@H](Cc4ccccc4)N3C[C@H]2Cc2ccc(O)cc2)cc1Br | i | · | 49.0%* | i
CN(C)C(=O)Oc1noc2cc(Cl)ccc12 | i | · | · | ·
O=P(Oc1ccccc1)(Oc1ccccc1)c1ccccc1 | i | · | 60.0%* | i
CCC1(c2ccccc2)C(=O)N(COC)C(=O)N(COC)C1=O | i | · | · | ·
CCOc1ccc(-n2c(O)c(N=Nc3ccc([N+](=O)[O-])cc3)c(=O)[nH]c2=O)cc1 | i | · | · | ·
FC(F)(F)c1cccc(C2NCc3ccccc3-n3cccc32)c1 (configuration not stated) | i | · | · | ·
Cc1ccc(C[n+]2c(-c3ccc(C)cc3)cc(-c3ccc(C)cc3)cc2-c2ccc(C)cc2)cc1 | i | · | 11.5%* | i
